# Pf growth 96h – P. falciparum growth inhibition at 96 hour, primary screen for plastid delayed-death inhibitors; Potency, µM (doses to about 28.7 µM), for inactives: top-dose activity change, negative = inhibition, hits mostly inhibitors; 320,000 compounds, 6.9% hits; AID 504834; P. falciparum luciferase reporter growth, 96 h; also: potency is read from the fitted curve at half-maximal effect; % is scaled to controls: 0 for no effect and ±100 for the full control effect
#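 Plates of compound plus infected erythrocytes (2% hematocrit, 0.05% parasitemia final) incubate 96 hours, 37 C, 5% CO2. Detection reagent added; reduced luminescence from the parasites' luciferase reporter flags inhibition.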
# MARV entry inh – inhibitors of Marburg virus binding or cell entry; Marburg virus pseudotyped entry inhibition, cell reporter; Potency, µM (doses to about 37.8 µM), without a hit: top-dose activity change, negative = inhibition, usual class: inhibitors; 300,000 compounds, 1.8% hits; calls by dose curve; tested in HEK293 cells; also: potency is read from the fitted curve at half-maximal effect; % is scaled to controls: 0 for no effect and ±100 for the full control effect
# Shiga inhibitor – blocks Shiga toxin action in Vero cells. inhibition, % at 38.7 µM. Vero cells, Shiga toxin protein synthesis inhibition reporter. 290,000 compounds, 9.2% hits; in the data active = inhibition mostly above about 28%, no sharp cut-off; inactive = mostly below about 43%; also: 0% is about no effect
# Pf growth 48h – P. falciparum growth inhibition at 48 hours (one generation). P. falciparum luciferase growth in erythrocytes, 48 h. Potency, µM (doses to about 28.7 µM), without a hit: at the top dose activity change, negative = inhibition, usual class: inhibitors. 310,000 compounds, 5.9% hits. AID 504832; also: potency is read from the fitted curve at half-maximal effect; % is scaled to controls: 0 for no effect and ±100 for the full control effect
#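 Growth was read as firefly luciferase luminescence after a 48 h, 37 C, 5% CO2 exposure of compounds to reporter-bearing P. falciparum cultures (0.1% parasitemia, 2% hematocrit final) in Albumax-supplemented RPMI 1640.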
# LASV entry inh – inhibitors of Lassa virus binding or cell entry. 300,000 compounds, 1.2% hits. Lassa virus pseudotype entry inhibition, cell reporter. Potency, µM (top dose mostly 37.9 µM), without a hit: top-dose activity change, negative = inhibition, usual class: inhibitors. AID 540256; calls by dose curve; tested in HEK293 cells; also: potency is read from the fitted curve at half-maximal effect; % is scaled to controls: 0 for no effect and ±100 for the full control effect; nearly all actives have a fitted effect of over 50% in size
# Cycloheximide cs – counter-screen for Shiga toxin inhibitors: cycloheximide protein synthesis inhibition. cell reporter, cycloheximide protein synthesis inhibition counterscreen. max response, %. 300,000 compounds, 12% hits. AID 2314; in the data active = max response mostly above about 13%, no sharp cut-off; inactive = mostly below about 14%; also: read at 38.3 µM for the half of the compounds with a filed dose; 0% is about no effect
# * marks the source's active call; other numbers are inactive results; u = inconclusive; x = no result given; [ ] = remark or other dose. A selection: hits, their analogues and other compounds. The true share with any hit is near 19%. Unless noted, calls follow the shape of the dose curve; as a rule, active = well fitted inhibition curve with a large enough effect; inconclusive = small, poorly fitted or top-dose-only effect, or another doubt; inactive = no such curve, though single readings can be large or run the other way.
SMILES,Pf growth 96h,MARV entry inh,Shiga inhibitor,Pf growth 48h,LASV entry inh,Cycloheximide cs
S=C(Nc1ccc2nc(-c3ccccn3)c(-c3ccccn3)nc2c1)N1CCCCC1,u,u,-3,-16%,-17%[46.1 µM],-3
Cc1c(C)c2ccc(OC(C)C(=O)N3C[C@H]4C[C@@H](C3)c3cccc(=O)n3C4)c(C)c2oc1=O (some centres not stated),u,x,-4,20%,x,2
O=C(c1ccc(-n2cccc2)cc1)N1CCN(Cc2ccccc2)CC1,36%,-7%,2,58%,-44%,16
c1csc(C2=NNC(=NC3CCCCC3)SC2)c1,0%,23%[46.1 µM],75*,27%,-6%,37*
O=C1c2c(O)ccc(O)c2C(=O)c2c(NCCNCCO)ccc(NCCNCCO)c21,0.93µM*,0.056µM*,x,0.83µM*,0.5µM*,x
S=C(NCc1ccc(Cl)cc1Cl)NC1CCCCC1,u,u,19,u,8.9µM*,12
O=C(Nc1nc2nccc(-c3ccccc3)n2n1)c1ccccc1,117%,u,60,74%,11%[46.1 µM],22*
CSCCC(NS(=O)(=O)c1ccccc1F)C(=O)NCC(c1ccco1)N(C)C (configuration not stated),x,u,x,x,-2%[46.1 µM],x
COc1ccc(CC(=O)Nc2cc(S(=O)(=O)N3CCCCC3)ccc2C)cc1,u,-20%,x,u,u,x
O=C(Nc1cccnc1Cl)c1cc2ccccc2o1,314%,x,66*,x,x,38*
O=C(COC(=O)Cc1ccsc1)Nc1cccc(Cl)c1,5%,x,x,9%,x,x
Cc1ccc([N+](=O)[O-])c(OCCN2CCNCC2)c1,2.3µM*,x,-8,15%,x,-3
Cc1c(C(=O)N2CCN(C/C=C/c3ccccc3)CC2)oc2c(F)cccc12,15%,1%,x,-12%,7%,x
CSCC(C)N1CCC(n2nccc2NC(=O)c2ccccc2C)CC1 (configuration not stated),1%,x,-19,31%,x,-1
O=C(Cc1csc(N2CCOCC2)n1)N/N=C/c1ccc(O)c(O)c1O,1%,1%[46.1 µM],-13,1%,1%,9
Cc1ccc(NC(=S)NCc2cccs2)cc1,7%,u,9,x,9%,31*
CCOC(=O)c1nn(-c2ccc(C)cc2)c2nc(Nc3ccccc3)cc(=O)n12,x,-18%,-3,5%,4%,-1
Cc1sc(N/N=C/c2ccco2)nc1-c1ccccc1,u,u,91*,u,21µM*,27*
O=S(=O)(O)c1c(NS(=O)(=O)c2ccccc2)ccc2ccccc12,x,x,11,x,x,4
Oc1cccc(/C=N/Nc2ncnc3c2ncn3Cc2ccccc2)c1,u,u,53*,27%,-14%,18*
O=C(CSc1nnc(-c2ccc(F)cc2)o1)Nc1ccc(S(=O)(=O)N2CCCC2)cc1,25%,-7%,42,u,2%,20*
COc1ccccc1NC(=O)C1=C(C)Nc2nc(SCc3ccccc3Cl)nn2C1c1cccnc1 (configuration not stated),x,7%[46.1 µM],x,x,4%[46.1 µM],x
C/C=C(\C)C(=O)NCCN1C2=NC[C@@H](C)N2C[C@H]1Cc1ccc(O)cc1,50%,x,14,51%,x,1

# Screening data as filed in PubChem.
